# Data reported in PubChem BioAssay (NCI).
# “And” between values parts separate entries of the source, which are not always exact repeats. Equal values may be shown once. This is part of a sample that, as a whole, favours compounds with a hit. Of some 83,000 tested, about 20% had one in any assay.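 Method: cells in 96-well plates; compound added at one concentration; 48 h incubation; percent growth measured; values under 10 scored active.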 A number with no mark means an inactive call. The source made the active and inactive calls.
# Legend:
# Assay in all cases: NCI-60 one-dose screen, 48 h (100 = growth as untreated, 0 = no growth, -100 = all killed)
# Settings in all cases: 10 µM unless noted
# [1] = tested on: NCI-H226 lung
# [2] = tested on: NCI-H322M lung
# [3] = tested on: HOP-62 NSCLC
# [4] = tested on: NCI-H460 lung
# [5] = tested on: HOP-92 NSCLC
# [6] = tested on: NCI-H522 lung
# [7] = tested on: A549/ATCC NSCLC
# [8] = tested on: 786-0 renal
# [9] = tested on: COLO 205 colon
# [10] = tested on: DU-145 prostate
# [11] = tested on: K-562 leukemia
# [12] = tested on: MALME-3M melanoma
# [13] = tested on: MDA-MB-231 breast
# [14] = tested on: RXF 393 renal
# [15] = tested on: SF-268 CNS
# [16] = tested on: SF-295 CNS
# [17] = tested on: SF-539 CNS
# [18] = tested on: UACC-257 melanoma
# [19] = tested on: M14 melanoma
Structure (SMILES),growth [1],growth [2],growth [3],growth [4],growth [5],growth [6],growth [7],growth [8],growth [9],growth [10],growth [11],growth [12],growth [13],growth [14],growth [15],growth [16],growth [17],growth [18],growth [19]
Cn1cc(-c2cc(N)n3nc(-c4c[nH]c5ccc(Cl)cc45)cc3n2)c2cccnc21,-58.4% (active),-83.6% (active),-88.9% (active),-47% (active),-70.5% (active),-82.1% (active),-77.2% (active),-92.5% (active),-83.1% (active),-87.6% (active),-24.9% (active),-92.3% (active),-82.3% (active),-73.4% (active),-47.4% (active),-92.6% (active),-95.6% (active),-85.5% (active),–
CC1CCc2c(sc3nc(SCC(=O)c4cccc(Br)c4)n(-c4ccccc4)c(=O)c23)C1 (configuration not stated),19.7%,74.5%,39.9%,55%,44%,40.3%,92.3%,18.8%,25.3%,20.3%,43.3%,97.5%,32.3%,90.9%,64.9%,47.2%,18.3%,91.1%,55.4%
NC1(c2ccc(-c3ccc4ncnc(NCc5ccccc5)c4c3)cn2)COC1,103% and 111%,109% and 97%,118% and 112%,106% and 112%,112% and 120%,109% and 105%,111% and 109%,115% and 104%,112% and 126%,105% and 97.7%,114% and 100%,106%,105% and 106%,103% and 101%,111% and 113%,102% and 101%,101% and 104%,120% and 109%,134% and 114%
O=C(Nc1ccc(S(=O)(=O)N2CCCCC2)cc1)C(Cl)Cl,127%,114%,108%,108%,116%,98.4%,104%,98.9%,120%,104%,111%,99.3%,109%,115%,105%,106%,107%,101%,112%
COc1ccc2[nH]c(O)c(N=Nc3nc(-c4ccc(Cl)cc4)cs3)c2c1,-54.3% (active),12.8%,-26.6% (active),-31.4% (active),-38.8% (active),-26.4% (active),-60.8% (active),-86.6% (active),-76.9% (active),4.95% (active),12.1%,-63.5% (active),17.6%,-90% (active),-9.32% (active),-46% (active),-60.5% (active),9.82% (active),-9.9% (active)
CS(=O)(=O)Nc1cc(-c2ccc3ncnc(Nc4ccc(OCc5cccnc5)c(Cl)c4)c3c2)cnc1Cl,23.8%,-2.48% (active),24.3%,35.2%,-27.9% (active),–,45.6%,2.08% (active),-73.5% (active),16.5%,9.57% (active),-34.8% (active),-57.9% (active),0.962% (active),14.6%,-14.9% (active),-38% (active),1.79% (active),2.98% (active)
